Test results taken from the supplement of paper PMC10646978.
± gives the standard deviation.

Experiments:
Conditions in all cases: modulator concentration 10 µM
[1] = test system: RAW-Dual (murine macrophage reporter line); experiment: NF-kB reporter (SEAP) activity fold change vs agonist alone; higher = enhanced NF-kB activity
Summary of the method: (§1)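 RAW-Dual murine macrophage reporter cells were seeded at 50 000 per well in 384-well plates and pre-incubated 1 hour at 37 °C with compound pin-transferred to 10 μM final. After 1 hour, a PRR agonist was added and cells incubated overnight. Supernatant NF-κB (SEAP, QUANTI-Blue, 620 nm absorbance) and IRF (Lucia luciferase, QUANTI-Luc, luminescence) signals were divided by the mean agonist-only control on the same plate to give fold change. Two replicate plates were averaged, with errors by propagation.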

[2] = test system: RAW-Dual (murine macrophage reporter line); experiment: IRF reporter (Lucia luciferase) activity fold change vs agonist alone; higher = enhanced IRF activity
Summary of the method: as §1

[3] = test system: RAW-Dual (murine macrophage reporter line); experiment: viability score (confluency relative to resting cells, overnight) (fraction); higher = more viable, active = viable (0.7 or more)
Summary of the method: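 RAW-Dual macrophages in 384-well plates were incubated overnight with compound, final concentration 10 μM. Confluency images from IncuCyte were processed in IncuCyte software into two masks covering all imaged wells. The viability score is each well's confluency relative to resting cells, and a compound met the cutoff when both masks exceeded 70% of resting cells.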

[4] = agonist: CpG ODN 1826 0.5 ug/mL

| Structure (SMILES) | NF-kB reporter [1, 4] | NF-kB reporter ([1]; agonist: LPS 0.1 ug/mL) | NF-kB reporter ([1]; agonist: MPLA […]) | IRF reporter ([2]; agonist: 3'3'-cGAMP 10 ug/mL) | IRF reporter ([2]; agonist: LPS 0.1 ug/mL) | IRF reporter ([2]; agonist: MPLA […]) | viability score [3] |
| --- | --- | --- | --- | --- | --- | --- | --- |
| C[C@@H]1CC[C@H]2[C@@H](C)C(=O)O[C@@H]3O[C@@]4(C)CC[C@@H]1[C@]32OO4 | 0.961 ± 0.086 | 0.916 ± 0.052 | 1.11 ± 0.11 | 1.04 ± 0.048 | 1.13 ± 0.065 | 1.17 ± 0.099 | 0.985 (active) |
| CCC1(C)CC(=O)NC(=O)C1 | 0.907 ± 0.15 | 0.842 ± 0.14 | 0.941 ± 0.054 | 0.899 ± 0.073 | 1.02 ± 0.11 | 1.11 ± 0.16 | 0.985 (active) |
| Cc1cccc(-n2c(C)nc3ccccc3c2=O)n1 | 0.88 ± 0.052 | 0.827 ± 0.1 | 0.949 ± 0.039 | 1.02 ± 0.041 | 1.02 ± 0.054 | 0.935 ± 0.19 | 0.998 (active) |
| CN1C(=O)NC(=O)C(=Cc2ccc([N+](=O)[O-])o2)C1=O | 0.875 ± 0.069 | 1.06 ± 0.083 | 1 ± 0.12 | 0.92 ± 0.066 | 1.24 ± 0.14 | 0.961 ± 0.061 | 1.02 (active) |
| COc1cc(CNCCc2c[nH]c3ccccc23)cc(OC)c1O | 0.642 ± 0.052 | 0.811 ± 0.12 | 1.04 ± 0.096 | 0.93 ± 0.043 | 1.44 ± 0.11 | 1.56 ± 0.15 | 1 (active) |
| COc1cc2c(c(OC)c1OC)-c1ccc(O)c(=O)cc1C(NC(C)=O)CC2 (centres undefined) | 2.16 ± 0.12 | 1.27 ± 0.084 | 1.52 ± 0.16 | 0.705 ± 0.024 | 1.26 ± 0.082 | 1.08 ± 0.19 | 0.754 (active) |
| Clc1cccc(CNCCc2c[nH]c3ccccc23)c1 | 0.317 ± 0.028 | 0.978 ± 0.11 | 0.992 ± 0.099 | 1.13 ± 0.028 | 2.3 ± 0.24 | 1.7 ± 0.26 | 0.258 (inactive) |
| CC(C)NC(C)C(O)c1ccc2c(c1)CCCC2.Cl (centres undefined) | 0.838 ± 0.066 | 1 ± 0.086 | 1.1 ± 0.038 | 0.818 ± 0.091 | 1 ± 0.099 | 0.891 ± 0.23 | 0.994 (active) |
| O=C(O)CCCc1ccc(N(CCCl)CCCl)cc1 | 1.03 ± 0.17 | 1.03 ± 0.084 | 1.11 ± 0.13 | 0.912 ± 0.027 | 1.29 ± 0.28 | 1.08 ± 0.12 | 0.994 (active) |
| NNC(=O)c1ccccc1 | 1.06 ± 0.088 | 1.05 ± 0.082 | 1.02 ± 0.022 | 0.929 ± 0.086 | 0.914 ± 0.15 | 0.931 ± 0.12 | 1 (active) |
| COc1ccc(OC)c(C=C2C(=O)NC(=O)NC2=O)c1 | 1.15 ± 0.12 | 0.845 ± 0.061 | 1.12 ± 0.061 | 0.99 ± 0.17 | 0.995 ± 0.05 | 1.01 ± 0.16 | 0.995 (active) |
| O=C1NC(=O)C(=Cc2cc(Br)ccc2OCc2ccc(Cl)cc2Cl)C(=O)N1 | 0.887 ± 0.05 | 0.945 ± 0.071 | 0.794 ± 0.058 | 0.949 ± 0.033 | 0.751 ± 0.11 | 0.822 ± 0.16 | 0.991 (active) |
| Cc1ccccc1C(=O)Nc1cc(Cl)c([N+](=O)[O-])cc1Cl | 1.05 ± 0.061 | 0.897 ± 0.078 | 0.973 ± 0.029 | 0.997 ± 0.037 | 0.996 ± 0.11 | 0.988 ± 0.21 | 0.998 (active) |
| COc1cc2c(cc1OC)C1CC(=O)C(CC(C)C)CN1CC2 (centres undefined) | 1.09 ± 0.093 | 1.04 ± 0.076 | 0.986 ± 0.045 | 0.983 ± 0.065 | 0.933 ± 0.047 | 0.904 ± 0.073 | 0.992 (active) |
| Cc1cc(OC(=O)C2CCCCC2)c2c3c(c(=O)oc2c1)CCC3 | 0.947 ± 0.094 | 1.01 ± 0.063 | 0.968 ± 0.058 | 0.948 ± 0.042 | 1.29 ± 0.13 | 1.13 ± 0.07 | 1.01 (active) |
| CC12CCC3C(CCC4CC(O)CCC43C)C1CCC2O (centres undefined) | 1.23 ± 0.29 | 0.968 ± 0.059 | 2.43 ± 1.5 | 0.891 ± 0.037 | 1.13 ± 0.18 | 1.21 ± 0.14 | 0.963 (active) |
| O=C1NC(=O)C(=CNc2cccc(O)c2)C(=O)N1 | 0.859 ± 0.075 | 0.914 ± 0.053 | 1.09 ± 0.13 | 0.977 ± 0.062 | 1.43 ± 0.1 | 1.6 ± 0.17 | 1.01 (active) |
| CN1C(=O)NC(=O)C(=Cc2cc(Br)cc(Cl)c2O)C1=O | 0.19 ± 0.019 | 0.505 ± 0.026 | 1.32 ± 0.63 | 0.537 ± 0.042 | 1.11 ± 0.078 | 0.942 ± 0.079 | 1.01 (active) |
| CC12CCC3C(CCC4CC(=O)CCC43C)C1CCC2=O (centres undefined) | 1.29 ± 0.32 | 1.03 ± 0.058 | 0.933 ± 0.075 | 1.04 ± 0.044 | 1.23 ± 0.18 | 1.23 ± 0.17 | 0.997 (active) |
| COc1ccc(N2C(=O)C(=Cc3ccc(OCc4ccc(F)cc4)c(OC)c3)C(=O)NC2=S)cc1 | 1.08 ± 0.11 | 1.04 ± 0.085 | 0.932 ± 0.057 | 0.919 ± 0.042 | 1.02 ± 0.062 | 1.05 ± 0.13 | 1.01 (active) |
| CC(=O)C1CCC2C3CCC4CC(O)CCC4(C)C3CCC12C (centres undefined) | 1.17 ± 0.28 | 1.16 ± 0.097 | 1.02 ± 0.079 | 0.858 ± 0.034 | 1.2 ± 0.19 | 1.38 ± 0.13 | 0.985 (active) |
| Cc1cc(C(=O)N2C3CCC2c2cncnc2C3)c(C)o1 (centres undefined) | 1.03 ± 0.087 | 1.06 ± 0.092 | 1 ± 0.036 | 0.974 ± 0.066 | 0.94 ± 0.06 | 0.832 ± 0.13 | 0.999 (active) |
| CN1Cc2c(ccc3c2OCO3)C2C(O)Cc3cc4c(cc3C21)OCO4 (centres undefined) | 1.75 ± 0.13 | 1.49 ± 0.12 | 1.79 ± 0.19 | 0.269 ± 0.012 | 1.64 ± 0.22 | 2 ± 0.38 | 0.883 (active) |
| COc1cc(OC)c(OC)cc1C=O | 1.08 ± 0.3 | 1.04 ± 0.082 | 1.02 ± 0.067 | 0.794 ± 0.027 | 1.02 ± 0.11 | 0.99 ± 0.22 | 0.992 (active) |
| Cc1cccc(COc2ccc(C=C3C(=O)NC(=S)NC3=O)cc2)c1 | 0.855 ± 0.07 | 0.875 ± 0.047 | 1.14 ± 0.099 | 0.844 ± 0.056 | 0.992 ± 0.093 | 0.969 ± 0.12 | 0.981 (active) |
| COc1ccc(CNCCc2c[nH]c3ccccc23)cc1OC | 0.397 ± 0.056 | 0.947 ± 0.12 | 0.808 ± 0.077 | 0.763 ± 0.03 | 1.33 ± 0.26 | 1.34 ± 0.24 | 1.01 (active) |
| C#CCOc1ccc(C=C2C(=O)NC(=O)N(c3cc(OC)c(Cl)cc3OC)C2=O)cc1Cl | 1.1 ± 0.1 | 1 ± 0.059 | 0.899 ± 0.056 | 0.952 ± 0.051 | 1.15 ± 0.12 | 0.887 ± 0.055 | 1.01 (active) |
